Source: PubChem (Broad Institute)
Rows were chosen to be rich in hits. Some 6.8% of all compounds tested hit in one or more screens of this group.
T cruzi growth-1: inhibitors of T. cruzi proliferation | T. cruzi beta-gal in NIH3T3, GalScreen luminescence, 90 h | inhibition, % at 8.34 µM | 77,000 compounds, 5.9% hits | AID 624255;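 active = mean inhibition above about 93%, with at least 55% of replicates each passing it, limit read from the data, passing the limit was not always enough; inconclusive = only one of those two conditions holds; inactive = neither condition holds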
C diff HTS: blocks growth of Clostridium difficile; AID 1259249; Clostridium difficile clinical isolate growth, OD600, 24 h; stronger effect = lower value; 86,000 compounds, 0.25% hits; growth activity, negative = inhibition, % at 16 µg/mL (by protocol);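 active = mean growth activity at or below -80% and every replicate also at or below -80%; inconclusive = mean at or below -80% but some replicate above -80%; inactive = mean growth activity above -80%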;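 note: 0% = DMSO wells and -100% = levofloxacin 16 µg/mL wells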
Pf Dd2 inh: P. falciparum Dd2 growth inhibition; SYBR Green, 72 h; stronger effect = lower value; activity change, % at 10 µM; 94,000 compounds, 2.3% hits; AID 1159554; in the data active = activity change below about -80%; inconclusive = no clear call, values can overlap the other calls
T cruzi growth-2: Trypanosoma cruzi proliferation inhibition; shares compounds with T cruzi growth-1; T. cruzi beta-gal in NIH3T3, GalScreen luminescence, 90 h; inhibition, % at 8.35 µM; 5,600 compounds, 72% hits;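 active = mean replicate inhibition above about 95% and at least 55% of replicates individually reaching it, limit read from the data; inconclusive = only one of the two criteria is met; inactive = neither criterion is met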
T cruzi growth-3: Trypanosoma cruzi proliferation inhibition; shares compounds with T cruzi growth-1; T. cruzi beta-gal in NIH3T3, GalScreen luminescence, 90 h; inhibition, % at 2.09 µM; 5,600 compounds, 21% hits;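 active = mean inhibition above about 95%, with at least 55% of replicates also reaching it, limit read from the data; inconclusive = meets just one of the two conditions; inactive = meets neither condition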;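 note: plate controls were neutral control median for no effect and positive control median for full effect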
NIH3T3 tox: cytotoxicity in mouse NIH/3T3 fibroblasts; AID 651742; shares compounds with T cruzi growth-1; 5,600 compounds, 14% hits; cytotoxicity (signal decrease), % at 8.35 µM; NIH/3T3 viability, CellTiter-Glo ATP luminescence, 90 h;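 active = mean signal decrease across replicates above about 35% based on untreated-well scatter, with enough replicates individually passing, limit read from the data; inconclusive = no rule stated though some were filed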;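 note: 0% = median of neutral control wells and 100% = median of positive control wells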
NIH3T3 tox 2: NIH/3T3 (mouse) viability loss; shares compounds with T cruzi growth-1; NIH/3T3 viability, CellTiter-Glo ATP luminescence, 90 h; inhibition, % at 24.9 µM; 5,600 compounds, 56% hits; AID 651744;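 active = mean loss of cell viability signal at or above a set limit, and enough replicates individually reaching it; inconclusive = meets only the mean limit or only the replicate share; inactive = meets neither condition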;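 note: 0% = median of neutral control wells and 100% = median of positive control wells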
Active calls of the source: *; ? = inconclusive; · = no result given.

SMILES	T cruzi growth-1	C diff HTS	Pf Dd2 inh	T cruzi growth-2	T cruzi growth-3	NIH3T3 tox	NIH3T3 tox 2
C[C@@H]1CCCCO[C@H](CN(C)S(=O)(=O)c2ccc(Cl)cc2)[C@@H](C)CN([C@H](C)CO)C(=O)c2cc(NS(=O)(=O)c3cccs3)ccc2O1	87.4	-10.2	·	·	·	·	·
C[C@H]1CN([C@@H](C)CO)S(=O)(=O)c2ccc(-c3ccccc3F)cc2O[C@H]1CN(C)Cc1cncnc1	-8.3	-7.9	0.8	·	·	·	·
CCCC(=O)N1CCC2(CC1)CN(Cc1nccs1)[C@H](CO)c1[nH]c3cc(OC)ccc3c12	·	-7.2	-43.1	·	·	·	·
C[C@H]1CN([C@@H](C)CO)C(=O)c2cccc(NC(=O)c3ccncc3)c2O[C@@H]1CN(C)C(=O)Nc1ccccc1	·	4.8	4.9	·	·	·	·
Cc1ccccc1-c1ccc([C@H]2[C@H]3CN(S(C)(=O)=O)CCCCN3[C@H]2CO)cc1	22.4	-6.2	-19.9	·	·	·	·
COCC(=O)Nc1ccc2c(c1)C(=O)N(C)[C@@H]1CC[C@H](CC(=O)NCc3ccc(OC)cc3)O[C@H]1CO2	-15.7	-3.2	-2.1	·	·	·	·
O=C(C[C@@H]1CC[C@@H](NC(=O)C2CC2)[C@@H](CO)O1)NC1CCC1	-8.0	·	11.2	·	·	·	·
C[C@@H]1CN([C@@H](C)CO)C(=O)Cc2cc(N(C)C)ccc2O[C@@H]1CN(C)S(=O)(=O)c1ccccc1	31.8	8.3	-6.9	·	·	·	·
COc1cccc(NC(=O)N(C)C[C@H]2Oc3cc(-c4ccccc4F)ccc3S(=O)(=O)N([C@H](C)CO)C[C@H]2C)c1	96.4*	7.2	-48.4	110.4*	73.6	15.6	22.1
CCCC#Cc1ccc2c(c1)O[C@H](CN(C)Cc1ccc3c(c1)OCO3)[C@@H](C)CN([C@H](C)CO)S2(=O)=O	100.7*	19.3	·	98.1*	92.0	25.6	106.0*
CC(C)NC(=O)Nc1ccc2c(c1)C(=O)N([C@H](C)CO)C[C@H](C)[C@H](CN(C)S(=O)(=O)c1ccc(F)cc1)OCCCC[C@H](C)O2	-58.9	-11.1	·	·	·	·	·
C[C@@H]1CN([C@H](C)CO)C(=O)c2cc(NC(=O)Nc3ccc4c(c3)OCO4)ccc2O[C@@H](C)CCCCO[C@H]1CN(C)S(=O)(=O)c1ccc(F)cc1	73.6	-7.2	-71.1	·	·	·	·
C[C@H](CO)N1C[C@H](C)[C@H](CN(C)S(=O)(=O)c2ccccc2)OCCCC[C@H](C)Oc2ccc(NC(=O)Nc3ccc(F)cc3)cc2C1=O	109.2*	-6.7	-61.1	105.7*	83.1	26.4	?
C[C@@H]1CCCCO[C@@H](CN(C)C(=O)C2CCCCC2)[C@H](C)CN([C@@H](C)CO)C(=O)c2cc(NS(=O)(=O)c3cccs3)ccc2O1	17.3	-4.7	-8.6	·	·	·	·
CO[C@@H]1CN(C)C(=O)c2cc(NC(=O)Nc3cc(F)ccc3F)ccc2OC[C@@H](C)N(C(=O)c2ccccn2)C[C@H]1C	36.5	-1.8	45.5	·	·	·	·
C[C@H](CO)N1C[C@H](C)[C@@H](CN(C)C(=O)C2CCC2)Oc2ncc(/C=C/c3ccccc3)cc2C1=O	59.5	-5.0	-64.4	·	·	·	·
C[C@H]1CCCCO[C@H](CN(C)Cc2ccc(C(F)(F)F)cc2)[C@@H](C)CN([C@@H](C)CO)C(=O)c2cc(NS(=O)(=O)c3cccs3)ccc2O1	113.2*	-2.7	-22.1	97.8*	107.2*	-13.5	103.2*
C[C@H](CO)N1C[C@H](C)[C@H](CN(C)Cc2ccc(C(F)(F)F)cc2)Oc2ccc(NS(=O)(=O)c3ccccc3)cc2C1=O	104.2*	13.0	0.1	76.2	70.1	-8.6	10.8
C[C@H](NC(=O)C[C@@H]1C[C@H]2c3cc(NC(=O)Nc4ccc(C(F)(F)F)cc4)ccc3O[C@H]2[C@@H](CO)O1)c1ccccc1	58.5	12.6	5.0	·	·	·	·
C[C@@H]1CN([C@H](C)CO)S(=O)(=O)c2ccc(C#CCN(C)C)cc2O[C@H]1CN(C)C(=O)C1CC1	89.5*	-3.2	-12.1	?	80.4	-11.0	-2.3
OC[C@H]1Nc2ccc(-c3ccccc3)cc2[C@H]2[C@@H]1CCN2Cc1ccc(F)cc1	103.5*	-5.7	-76.4	98.8*	113.1*	25.9	104.6*
CCCNC(=O)Nc1ccc2c(c1)C(=O)N(C)C[C@@H](OC)[C@H](C)CN(CCC(F)(F)F)[C@H](C)CO2	28.8	·	·	·	·	·	·
O=C(Nc1cccc(F)c1)N[C@H]1CC[C@@H](CCNS(=O)(=O)c2cccc(Cl)c2)O[C@H]1CO	70.1	·	-25.6	·	·	·	·
O=S(=O)(Cc1ccccc1)N1CCCCN2[C@H](C1)[C@H](c1ccc(-c3ccncc3)cc1)[C@@H]2CO	-25.9	4.8	-21.9	·	·	·	·
OC[C@@H]1[C@@H](c2ccc(C#CC3(O)CCCC3)cc2)[C@H]2CN(Cc3ccccc3F)CCCCN12	105.1*	3.3	-25.7	67.3	20.5	1.3	58.1*
SMILES	T cruzi growth-1	C diff HTS	Pf Dd2 inh	T cruzi growth-2	T cruzi growth-3	NIH3T3 tox	NIH3T3 tox 2
CO[C@H]1CN(C)C(=O)c2cc(NC(=O)c3ccno3)ccc2OC[C@@H](C)NC[C@@H]1C	18.0	·	4.3	·	·	·	·
O=C(C[C@@H]1CC[C@H]2[C@@H](COC[C@@H](O)CN2C(=O)Nc2ccc(Cl)c(Cl)c2)O1)NCc1ccc(Cl)c(Cl)c1	85.9	·	-3.1	·	·	·	·
CO[C@H]1CN(C)C(=O)c2cc(NC(=O)Nc3ccccc3F)ccc2OC[C@@H](C)N(Cc2ccccc2C(=O)O)C[C@@H]1C	·	·	20.4	·	·	·	·
COc1cccc(S(=O)(=O)N(C)C[C@@H]2Oc3cc(C4=CCCC4)ccc3S(=O)(=O)N([C@H](C)CO)C[C@@H]2C)c1	107.3*	7.5	-67.6	103.7*	81.1	27.1	27.0*
O=C(C[C@@H]1C[C@@H]2c3cc(NC(=O)Nc4ccc(C(F)(F)F)cc4)ccc3O[C@@H]2[C@H](CO)O1)NCc1ccc2c(c1)OCO2	44.6	2.3	0.3	·	·	·	·
CC(C)CC#Cc1ccc([C@H]2[C@H](CO)N3CCCCN(S(=O)(=O)Cc4ccccc4)C[C@@H]23)cc1	100.2*	-10.6	?	103.7*	91.6	23.7	106.6*
C[C@@H]1CN([C@@H](C)CO)C(=O)c2cc(NS(=O)(=O)c3ccc(Cl)cc3)ccc2O[C@@H]1CN(C)C(=O)NC1CCCCC1	30.1	-2.2	2.4	·	·	·	·
O=S(=O)(c1ccc(F)cc1)N1CCCCN2[C@H](CO)[C@H](c3ccc(C#CC4CCCC4)cc3)[C@H]2C1	84.2	38.2	-67.0	·	·	·	·
C[C@@H]1CN([C@H](C)CO)S(=O)(=O)c2ccc(C#CC3CCCC3)cc2O[C@@H]1CN(C)C(=O)c1cccc(F)c1	123.1*	·	-59.1	95.4*	?	10.8	102.9*
COc1cccc(-c2cnc3c(c2)C(=O)N([C@H](C)CO)C[C@H](C)[C@H](CN(C)Cc2cccc(C(F)(F)F)c2)O3)c1	?	22.5	-17.8	107.1*	80.2	30.0	61.2*
